Here are results for 16 compounds from PubChem BioAssay (NCI).

Some test systems named below: NCI-H23 lung; NCI-H226 lung; NCI-H322M lung; HOP-62 NSCLC; NCI-H460 lung; HOP-92 NSCLC; NCI-H522 lung; A549/ATCC NSCLC; 786-0 renal; COLO 205 colon.
Holding throughout (assay): NCI-60 one-dose screen, 48 h (100 = growth as untreated, 0 = no growth, -100 = all killed)
Holding throughout (details): 10 µM unless noted

Where “and” joins values, the source holds several entries; their conditions need not be identical. Equal entries are not always repeated. About 83,000 compounds went through this panel and 20% of them were active in at least one assay; those are over-represented in the sample as a whole.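 Activity criterion: percent growth below 10, measured after cells in 96-well plates were exposed to a single compound concentration for 48 hours.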 Values without a mark were called inactive. Calls of active or inactive are those of the source.

Regarding `COC(=O)c1c(C(=O)OC)c2ccc3c4ccccc4ccc3n2c1C(=O)C(C)Br` (stereo not given), the growth in the assay on NCI-H23 lung was 33.4%; in the assay on NCI-H226 lung, 61.7%; in the assay on NCI-H322M lung, 83.4%; with HOP-62 NSCLC, 67.1%; in the assay with NCI-H460 lung it was 17.2%; in the assay on HOP-92 NSCLC it was 53.5%. Moreover, the growth with NCI-H522 lung was -55.9% (active); in the assay on A549/ATCC NSCLC it was 50.5%; in the assay with 786-0 renal it was 41.9%; with COLO 205 colon, 43.2%.

In the case of `Cc1ccc(-c2cc(-c3ccccc3)[nH]c(=O)c2C#N)cc1`, the growth was 96.4% in the assay on NCI-H23 lung; 86.8% in the assay on NCI-H226 lung; 91.2% in the assay on NCI-H322M lung; 85.3% in the assay on HOP-62 NSCLC; 90.8% in the assay with NCI-H460 lung; 45.7% in the assay with HOP-92 NSCLC. The growth is 74.9% in the assay with NCI-H522 lung, 77.3% in the assay with A549/ATCC NSCLC, 88.4% in the assay with 786-0 renal and 124% in the assay on COLO 205 colon.

Regarding `CS(=O)(=O)Nc1cccc(-n2c(COc3ccc(OC(F)(F)F)cc3)nc3ccccc32)c1`, the growth in the assay on NCI-H23 lung was 84.7% and 104%; in the assay with NCI-H226 lung, 83.3% and 103%; in the assay on NCI-H322M lung it was 101% and 121%; in the assay on HOP-62 NSCLC, 96.2% and 97.2%; in the assay on NCI-H460 lung it was 110%; with HOP-92 NSCLC it was 59.6% and 108%. Further, the growth in the assay on NCI-H522 lung is 84.8% and 101%; with A549/ATCC NSCLC, 96.1% and 111%; with 786-0 renal, 110% and 103%; with COLO 205 colon, 100% and 113%.

For the compound `NC1(c2ccc(-c3ccc4ncnc(NCc5ccccc5)c4c3)cn2)COC1`, the growth in the assay on NCI-H23 lung was 108% and 105%; in the assay with NCI-H226 lung, 103% and 111%; in the assay on NCI-H322M lung it was 109% and 97%; in the assay on HOP-62 NSCLC, 118% and 112%; in the assay with NCI-H460 lung, 106% and 112%; in the assay on HOP-92 NSCLC it was 112% and 120%. Also, the growth in the assay on NCI-H522 lung is 109% and 105%; with A549/ATCC NSCLC, 111% and 109%; with 786-0 renal, 115% and 104%; in the assay on COLO 205 colon it was 112% and 126%.

For the compound `CCc1ccccc1NC(=O)N/C(N)=N/c1nc2ccccc2s1`, the growth in the assay with NCI-H23 lung is -2.24% (active); in the assay on NCI-H226 lung it was 22.5%; with NCI-H322M lung, 28.3%; in the assay with HOP-62 NSCLC, -14.9% (active); in the assay on NCI-H460 lung, 39.5%; in the assay with HOP-92 NSCLC, -15.2% (active). Further, the growth is -53.5% (active) in the assay with NCI-H522 lung, 9.65% (active) with A549/ATCC NSCLC, -4.92% (active) with 786-0 renal and -84.1% (active) in the assay on COLO 205 colon.

For `O=C1Nc2ccccc2/C1=C\c1ccc(OCC(=O)c2ccc(Br)cc2)cc1`, the growth was 50.9% with NCI-H23 lung; 71.6% in the assay with NCI-H226 lung; 87.5% in the assay with NCI-H322M lung; 104% in the assay on HOP-62 NSCLC; 58.5% in the assay with NCI-H460 lung; 75.5% in the assay with HOP-92 NSCLC. Moreover, the growth in the assay on NCI-H522 lung is 61.4%; with A549/ATCC NSCLC it was 58.4%; in the assay on 786-0 renal, 89.8%; with COLO 205 colon, 65.9%.

For the compound `CN(C)c1nc(NCCNS(=O)(=O)c2ccc(C3=Nc4c(N)nc(N)nc4NC(c4ccc(Cl)cc4)C3)cc2)nc(N2CCOCC2)n1` (stereo not given), the growth with NCI-H23 lung is 69.2%; with NCI-H226 lung, 58.6%; in the assay on NCI-H322M lung, 69.3%; in the assay with HOP-62 NSCLC, 57.1%; in the assay with NCI-H460 lung, 59.1%; with HOP-92 NSCLC it was -10.8% (active). Besides, the growth was 65.3% with NCI-H522 lung, 63.4% in the assay on A549/ATCC NSCLC, 40.7% with 786-0 renal and 66.5% with COLO 205 colon.

For the compound `COc1cc2cc(C(=O)N3C[C@@H](CCl)c4c3cc(OC(=O)N(CCC(=O)N3CCN(C)CC3)C3CCCCC3)c3ccccc43)[nH]c2c(OC)c1OC`, the growth in the assay with NCI-H23 lung was -86.8% (active); in the assay with NCI-H226 lung it was -11.1% (active); in the assay on NCI-H322M lung, -28.6% (active); in the assay with HOP-62 NSCLC, -55.7% (active); with NCI-H460 lung, -73.1% (active); in the assay with HOP-92 NSCLC, -71% (active). For the same compound, the growth with NCI-H522 lung was -82% (active); in the assay on A549/ATCC NSCLC it was -24.1% (active); in the assay with 786-0 renal, -96% (active); in the assay on COLO 205 colon it was -66.7% (active).

For the compound `Cn1cc(-c2cc(N)n3nc(-c4c[nH]c5ccccc45)cc3n2)c2ccccc21`, the growth was -73.4% (active) in the assay with NCI-H23 lung; -38.6% (active) in the assay with NCI-H226 lung; -80% (active) in the assay with NCI-H322M lung; -85.4% (active) in the assay with HOP-62 NSCLC; -66.6% (active) in the assay with NCI-H460 lung; -59.5% (active) with HOP-92 NSCLC. Moreover, the growth was -85.1% (active) with NCI-H522 lung, -75.2% (active) in the assay with A549/ATCC NSCLC, -81.6% (active) in the assay on 786-0 renal and -88.6% (active) with COLO 205 colon.

Turning to `COc1cc(C2CC(c3ccc(S(=O)(=O)NCCNc4nc(N(C)C)nc(N5CCOCC5)n4)cc3)=Nc3c(N)nc(N)nc3N2)cc(OC)c1OC` (stereo not given), the growth in the assay with NCI-H23 lung was 97.4%; with NCI-H226 lung, 85.1%; in the assay on NCI-H322M lung, 79.8%; in the assay on HOP-62 NSCLC, 90.8%; in the assay on NCI-H460 lung, 104%; in the assay on HOP-92 NSCLC, 92.7%. In addition, the growth was 90.1% in the assay on NCI-H522 lung, 98.3% with A549/ATCC NSCLC, 94.3% with 786-0 renal and 116% in the assay on COLO 205 colon.

Regarding `COc1ccc(C(=O)C[n+]2cccc3c4ccccc4ccc32)cc1`, the growth with NCI-H23 lung was 28.4%; in the assay with NCI-H226 lung, 59.1%; in the assay with NCI-H322M lung it was 68.8%; in the assay on HOP-62 NSCLC it was 44.2%; in the assay on NCI-H460 lung it was 19.4%; in the assay on HOP-92 NSCLC, 12.5%. Also, the growth is 28.8% with NCI-H522 lung, 38.2% in the assay with A549/ATCC NSCLC, 66.9% in the assay on 786-0 renal and 26.5% with COLO 205 colon.

For `COc1ccc(NC(=O)Nc2nc3ccc([N+](=O)[O-])cc3s2)cc1`, the growth is -2.33% (active) with NCI-H23 lung; 6.28% (active) in the assay on NCI-H226 lung; 13.1% in the assay on NCI-H322M lung; 25.4% in the assay on HOP-62 NSCLC; 3.86% (active) with NCI-H460 lung; -5.8% (active) in the assay with HOP-92 NSCLC. The growth in the assay with NCI-H522 lung was 1.25% (active); in the assay with A549/ATCC NSCLC it was 30.2%; with 786-0 renal, 35.3%; in the assay on COLO 205 colon, 67.9%.

As for `COc1cc(CNC(=O)C[C@H](C)CCC=C(C)C)ccc1OCc1cn(-c2cccc(C(F)(F)F)c2)nn1`, the growth in the assay with NCI-H23 lung is 79.4%; in the assay with NCI-H226 lung it was 72.3%; in the assay on NCI-H322M lung, 90.1%; in the assay on HOP-62 NSCLC it was 88.8%; in the assay with NCI-H460 lung, 14.6%; in the assay with HOP-92 NSCLC, 86.1%. The growth in the assay on NCI-H522 lung was 83.1%; in the assay with A549/ATCC NSCLC, 42.6%; in the assay on 786-0 renal it was 93%; in the assay on COLO 205 colon, 74.2%.

`Cc1ccccc1NC(=O)c1cccc(NC(=O)CCl)c1`: the growth in the assay on NCI-H23 lung was 52.8%; with NCI-H226 lung, 42.4%; with NCI-H322M lung, 101%; in the assay with HOP-62 NSCLC it was 32.3%; in the assay on NCI-H460 lung, 41.6%; with HOP-92 NSCLC, 70%. Also, the growth with NCI-H522 lung was -71.7% (active); with A549/ATCC NSCLC it was 59.1%; in the assay with 786-0 renal, 16.6%; with COLO 205 colon, 76.5%.

Take `Cc1ccc2c(c1)/C(=C/C(=O)c1cc3ccccc3oc1=O)C(=O)N2`: the growth in the assay with NCI-H23 lung was 71.6%; with NCI-H226 lung, 51.8%; with NCI-H322M lung it was 101%; in the assay with HOP-62 NSCLC, 89.4%; in the assay on NCI-H460 lung, 97%; in the assay on HOP-92 NSCLC it was -4.43% (active). Also, the growth with NCI-H522 lung is -94.4% (active); in the assay on A549/ATCC NSCLC it was 89.5%; with 786-0 renal it was 74.7%; with COLO 205 colon it was 30.4%.

`COc1cc(CNC(=O)C[C@H](C)CCC=C(C)C)ccc1OCc1cn(-c2ccccc2Cl)nn1`: the growth in the assay with NCI-H23 lung is 64.5%; in the assay with NCI-H226 lung it was 59.7%; in the assay on NCI-H322M lung it was 91.3%; in the assay with HOP-62 NSCLC it was 79.3%; in the assay with NCI-H460 lung it was 78.4%; with HOP-92 NSCLC, 79.4%. Further, the growth is 51.4% in the assay on NCI-H522 lung, 64.1% with A549/ATCC NSCLC, 87.7% in the assay on 786-0 renal and 71.7% in the assay on COLO 205 colon.
